High-throughput results as filed in PubChem.
HttQ103 aggreg – qHTS Multiplex Assay to Identify Dual Action Probes in a Cell Model of Huntington: Aggregate Formation (GFP). PC12 HttQ103-GFP aggregates, Acumen cytometry, 40 h. Potency, µM (doses to about 46.1 µM), for inactives: at the top dose activity change, negative = inhibition, usual class: inhibitors. AID 1688, 2009. hit rate 1.1% among 220,000; note: % is set by controls: 0 for no effect and ±100 for the full control effect; nearly all actives have a fitted effect of over 60% in size
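Aggregate formation scored by laser-scanning cytometer (488 excitation, 500–530 emission) in lysed PC12 cells expressing Q103-GFP after 100 nM tebufenozide induction; library tested in dose series, with ATPLite reagent added in the multiplex.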
S2 tox – Viability Counterscreen for Primary qHTS for Inhibitors of ATXN expression; hit rate 0.49% among 400,000; S2 cells (HEK-293 line with an ATXN2-luciferase reporter) viability, CellTiter-Fluor protease fluorescence, 24 h; Potency, µM (series often up to 56.7 µM), actives largely listed as cytotoxic; note: nearly all actives have a fitted effect of over 40% in size
HTT ATP protect – qHTS Multiplex Assay to Identify Dual Action Probes in a Cell Model of Huntington: Cytoprotection (ATP); PC12 HTT-Q103 induced, cytoprotection, ATP luminescence, 40 h; Potency, µM (highest dose often 56.4 µM), inactives show cytoprotection (ATP increase), hits mostly activators; hit rate 0.14% among 230,000; AID 1471, 2008; note: % of control where 0% means no effect; nearly all actives have a fitted effect of over 45% in size
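Compounds were screened for protection of PC12 cells against cell death after tebufenozide induction (100 nM final) of mutant Huntingtin exon 1 (Q103) fused to GFP.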
ATXN2 expr inh – Primary qHTS for Inhibitors of ATXN expression. HEK-293 ATXN2-luciferase reporter, luminescence, 24 h. Potency, µM (series often up to 57 µM), inactives show at the highest dose activity change, negative = inhibition, most hits filed as inhibitors. hit rate 0.72% among 360,000; note: % is set by controls: 0 for no effect and ±100 for the full control effect; nearly all actives have a fitted effect of over 55% in size
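qHTS (up to 57 uM final) was run with 24 h compound exposure of reporter cells at 37 °C. Each well was multiplexed: SteadyGlo luminescence measured ATXN2-luciferase expression after a fluorogenic Gly-Phe-AFC viability readout (25 uM final).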
TGFb inhibitor – qHTS for Inhibitors of TGF-b | HepG2 CAGA-GFP TGF-b/SMAD3 reporter, GFP fluorescence, 18 h; TGF-beta stimulated, 500 pg/mL final | AID 588855, 2011 | Potency, µM (highest dose often 46.1 µM), for the others: top-dose activity, negative = inhibition, actives largely listed as inhibitors | hit rate 1.2% among 410,000; note: % is set by controls: 0 for no effect and ±100 for the full control effect; nearly all actives have a fitted effect of over 65% in size
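Read-out: total well GFP (ex488/em500-530) summed from mean per-cell fluorescence. Cells: HEPG2 CAGA-GFP, 1% FBS DMEM, 18 h at 37 degrees C with 500 pg/mL final TGF-beta. Unstimulated wells served as the full-inhibition control; stimulated DMSO wells = 0%.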
HepG2 viability – qHTS for Inhibitors of TGF-b: Cytotox Counterscreen; HepG2 CAGA-GFP viability, ATP luminescence, 18 h; Potency, µM (top dose mostly 46.1 µM), without a hit: at the top dose activity change, negative = cytotoxicity, usual class: cytotoxic; hit rate 0.76% among 410,000; AID 588856, 2011
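HepG2 CAGA-GFP cells (1000/well, DMEM with 1% FBS) received compound, then TGF-beta at 500 pg/mL final, and were incubated 18 hours at 37 degrees C. Viability was read by CellTiter-Glo luminescence. Media-only wells were set as complete cell-killing and DMSO as no toxicity.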
An asterisk follows results filed as active; i = inactive; ? = inconclusive; . = no result shown; ! = not active in a repeat; [ ] = another dose, or the depositor's remark. This is a sample that favours compounds with a hit; in the whole collection about 2.8% have one here. Calls come from the whole dose curve; as a rule, active = well fitted curve in the direction sought with a large enough effect; inconclusive = small, poorly fitted or top-dose-only effect, or another doubt; inactive = no such curve, though single readings can be large; an effect the other way counts as inactive or inconclusive. Potency is the fitted concentration of half-maximal effect.

SMILES | HttQ103 aggreg | S2 tox | HTT ATP protect | ATXN2 expr inh | TGFb inhibitor | HepG2 viability
Cc1nc2ccccc2c(=O)n1-c1nccs1 | . | i | . | 28% | 18% | 22%
Cc1cc(C(=O)N=Nc2c(O)n(C)c3ccccc23)c(C)o1 | -8% | i | -11%[10 µM] | 13% | 7% | 10%
C=C(C)[C@H]1Cc2c(ccc3c2O[C@H]2COc4cc(OC)c(OC)cc4[C@@H]2C3=O)O1 | . | . | -41%[1.9 µM] | . | . | .
O=c1c2ccccc2nc(/C=C\c2cccc(Br)c2)n1-c1ccc(O)cc1 | . | . | . | . | 13µM* | -105%
C=CC[C@@H](CC/C=C/C=C/CC/C=C\[C@@H]1CSC([C@@H]2C[C@@H]2C)=N1)OC | . | . | . | ? | 14µM* | -59%
O=c1c2ccccc2nc(/C=C\c2ccccc2F)n1-c1ccc(O)cc1 | . | . | . | . | -2% | -20%
O=c1[nH]c2ccccc2n1C1CCN(C(c2ccccc2)c2nnnn2-c2ccc3c(c2)OCCO3)CC1 (stereo unspecified) | . | . | . | ? | ? | 10%
O=C(Nc1ccc(OC(F)(F)F)cc1)Oc1ccccc1N1CCCCC1 | 12%[9.22 µM] | ? | 11%[10 µM] | . | 13µM* | -102%
CC(C)[C@]1(O)[C@@H](OC(=O)c2ccc[nH]2)[C@]2(O)[C@@]3(C)C[C@@]4(O)O[C@@]5([C@H](O)[C@@H](C)CC[C@]35O)[C@]2(O)[C@]41C | . | . | 8%[10 µM] | . | . | .
CN(C)c1ccc(CN2CCc3nc(N4CCN(c5ccccn5)CC4)ncc3C2)cc1 | . | ? | . | 28µM* | 8.9µM* | -32%
Sc1ccccc1Cl | . | i | . | -4% | . | .
COc1ccc(CN2Cc3cnnn3-c3ccccc3C2c2ccccc2)cc1 (stereo unspecified) | . | i | . | -22% | -15% | -1%
Cc1nc2ccccn2c1C(=O)N=Nc1c(O)n(CCC(C)C)c2ccccc12 | 35µM* | i | 14%[10 µM] | -8% | 1% | -4%
Cc1cccc(N2C(=O)NC(=O)/C(=C\c3cc(C)n(-c4sc5c(c4C#N)CCCC5)c3C)C2=O)c1C | 5µM* | i | 2%[10 µM] | -31% | 7.1µM* | 13µM*
Oc1ccc2c3c1O[C@H]1[C@@H](O)C=C[C@H]4[C@@H](C2)NCC[C@@]341 | . | ? | . | 53%[116 µM] | . | .
COc1ccc(CN2Cc3cnnn3-c3ccccc3C2C#N)cc1 (stereo unspecified) | . | . | . | ? | ? | 11µM*
Cc1cccc(-n2c(/C=C/c3ccc([N+](=O)[O-])o3)nc3ccccc3c2=O)c1 | ? | ? | -37%[10 µM] | 14µM* | ? | -25%
CN(Cc1cccc(-c2ccncc2)c1)C(=O)Oc1ccc([N+](=O)[O-])cc1 | . | 32µM* | . | 25µM* | . | .
Cc1cccc(-n2c(/C=C/c3cccc4ccccc34)nc3ccccc3c2=O)c1 | . | . | . | . | ? | -34%
CCCN1CCC[C@H](c2cccc(C#N)c2)C1 | . | . | 2%[1.9 µM] | . | . | .
Nc1ccccc1O.O.O=C(O)[C@H]1[O][Sb][O][C@H]1C(=O)O | . | . | 22%[10 µM] | . | . | .
CC(=O)O[C@@]12CO[C@H]1C[C@H](O)[C@@]1(C)C(=O)[C@H](O)C3=C(C)[C@@H](O)C[C@@](O)([C@@H](OC(=O)c4ccccc4)[C@@H]21)C3(C)C | . | . | . | -7% | . | .
CN1Cc2cnnn2-c2ccccc2C1C#N (stereo unspecified) | . | ? | . | -2% | 2% | -12%
N#CC1c2ccccc2-n2nncc2CN1Cc1cc(Cl)cc(Cl)c1 (stereo unspecified) | . | 3.5µM* | . | 4.5µM* | ? | 10µM*
CC(C)(C)c1cc(O)ccc1O | ? | . | 32µM*! | . | . | .
CC(=O)[O-].CC(=O)[O-].CC(=O)[O-].[Cr+3] | . | . | -57% | . | . | .
O=C1NC(=O)C(=Cc2ccc(SC3CCCCC3)o2)C(=O)N1 | 24% | . | . | 18µM* | ? | -59%
C[C@@H]1CC[C@@]2(OC1)O[C@H]1[C@@H](O)[C@H]3[C@@H]4CC[C@H]5C[C@@H](O[C@@H]6O[C@H](CO)[C@H](O[C@@H]7O[C@H](CO)[C@@H](O)[C@H](O[C@@H]8OC[C@@H](O)[C@H](O)[C@H]8O)[C@H]7O[C@@H]7O[C@H](CO)[C@@H](O)[C@H](O[C@@H]8O[C@H](CO)[C@@H](O)[C@H](O)[C@H]8O)[C@H]7O)[C@H](O)[C@H]6O)[C@H](O)C[C@]5(C)[C@H]4CC[C@]3(C)[C@H]1[C@@H]2C | . | . | -83% | . | . | .
